Among the data in PubChem BioAssay AID1565 (Sanford-Burnham Center for Chemical Genomics, 2009) are inhibition values, retold here.

Among all 290,000 compounds or so, about 3,200 (1.1%) were called active. What follows is part of a selection rich in actives, with near analogues and random picks from the rest. A number with no mark means an inactive call. Cut-off read from the data, not from the text of the source: active = inhibition above about 60%; inactive = the rest. Peptide text beside a SMILES is read from it.

By inhibition is commonly meant the drop in the measured response relative to a control, in per cent.

For this experiment, the target named is Phosphoethanolamine/phosphocholine phosphatase (Homo sapiens) (UniProt Q8TCT1). Briefly: PubChem AID 1565. Conditions: recombinant PHOSPHO1, absorbance phosphatase assay; at 13.3 µM; active compounds read high.
Sequence of Phosphoethanolamine/phosphocholine phosphatase (Homo sapiens) (Q8TCT1 whole entry, looked up): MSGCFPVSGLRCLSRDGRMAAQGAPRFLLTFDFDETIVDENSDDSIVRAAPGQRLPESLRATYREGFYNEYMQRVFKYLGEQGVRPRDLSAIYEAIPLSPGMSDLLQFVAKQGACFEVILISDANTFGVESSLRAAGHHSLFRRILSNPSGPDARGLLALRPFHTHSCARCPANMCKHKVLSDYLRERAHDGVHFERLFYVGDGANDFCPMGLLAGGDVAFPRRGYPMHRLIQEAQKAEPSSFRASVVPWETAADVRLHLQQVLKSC
`COc1cc(Cl)c(C)cc1NC(=O)CSc1nnc(-c2cccnc2)n1Cc1ccco1`: the inhibition was 28.9%. For `Oc1ccc(C2Nc3cccc4cccc(c34)N2)cc1` the value was 14.1%; for `O=C1CC(Sc2ncn[nH]2)C(=O)N1c1ccccc1` (stereo not given), 97.9% (active).

Regarding `CNC(=O)C1CCN(S(=O)(=O)c2c(C)noc2/C=C/c2cccc(C)c2)CC1`, the inhibition is 34.4%. For `Cc1ccccc1CCNC(=O)C1CCC(=O)N(Cc2ccc(Cl)cc2)C1` (stereo not given) the value was 27%; for `CCc1ccc(NC(=O)CSc2nc3ccccc3c(=O)n2CCN2CCOCC2)cc1`, 2.3%; for `Cc1ccc(-c2cc(N)on2)cc1`, 1.1%. For `Cc1nn(C)cc1C(=O)NNC(=S)Nc1ccc(Cl)cc1` the value was 97.7% (active); for `Cc1cccc(N=C2NN=C(c3c[nH]c4ccccc34)CS2)c1`, -2%.

Consider `CC(C)Oc1ccc(C(CC(=O)N2CCOCC2)C(C)C)cc1` (stereo not given), for which the inhibition is 52.2%.

As for `CCCNC(=O)COc1coc(CN2CCN(Cc3ccccc3)CC2)cc1=O`, the inhibition is 36%. For `Cc1ccc2nc(-c3ccc(NC(=O)c4cccnc4)cc3)oc2c1` the value was 30.4%. Consider `Cc1cccc(C(=O)N2CCCN(C(=O)c3cccc(C)c3)CC2)c1`, for which the inhibition is 8.5%. For `COc1ccc(N(Cc2cc3cc(OC)ccc3[nH]c2=O)S(C)(=O)=O)cc1` the value was -2.4%; for `O=C(CNC(=O)c1ccccc1)NCC(=O)OCC(=O)c1ccccc1` (HELM PEPTIDE1{[O=C(c1ccccc1)[*:2]].G.G.[O=C(CO[*:1])c1ccccc1]}$$$$V2.0), 27.8%; for `N#CCSc1nc2ccc(N3CCOCC3)cc2c(=O)n1CCc1ccccc1`, 81.7% (active). In the case of `Cc1ccc(C(=O)N2CCC(n3nccc3NC(=O)Nc3cccc(F)c3)CC2)cn1`, the inhibition is 64% (active). On to `Cc1cccc(NC(=O)c2sc3nc(N4CCOCC4)c4c(c3c2N)CCCC4)c1`, for which the inhibition was 21.8%.

For the compound `Cc1cc(NC(=O)CSc2nnc(Nc3ccccc3F)s2)no1`, the inhibition is -3.4%. The same measure for `CCOC(=O)c1c(-n2cnnn2)sc(C)c1C`: 98.7% (active); for `CCOC(=O)C1=C(CN2CCc3ccccc32)NC(=O)NC1c1ccc(Cl)cc1` (stereo not given): 18.7%. For `COc1cccc(CNC(=O)c2cccnc2Sc2ccc(Cl)cc2)c1` the value was 23.3%. For `CC1(C)Cc2ccccc2/C(=C/C(=O)c2ccccc2)N1` the value was 24.1%; for `CCOc1ccc(NC(=O)CCC(=O)NNC(=O)NC2CCCCC2)cc1`, -0.6%; for `CSCCC(NC(=O)c1ccco1)C(=O)OCC(=O)Nc1ncc(Cl)c(C)c1Cl` (stereo not given), 63.8% (active).

For `CC1CCCCC1NC(=O)CSc1nnc(N)s1` (stereo not given), the inhibition is -3.4%. Turning to `O=S(=O)(Cc1cc(Cl)nc(-c2cccnc2)n1)c1ccccc1`, the inhibition is 17.6%. For `COc1ccc(N2CCN(Cc3nnc(-c4ccccc4)o3)CC2)cc1`, the inhibition is -23.5%. For `CN(C(=O)CC1C(=O)NCCN1Cc1ccc2ccccc2c1)C1CCOCC1` (stereo not given) the value was 9%; for `Oc1c(C(c2ccco2)N2CCC3(CC2)OCCO3)sc2ncnn12` (stereo not given), 95.9% (active). `CCOc1ccc(C(=O)COC(=O)c2ccc(-n3cnnn3)cc2)cc1`: the inhibition is 13.7%.

With `Cc1ccc(N(C(=O)c2snc(C(N)=O)c2N)C(C(=O)NCC2CCCO2)c2c[nH]c3ccccc23)cc1` (stereo not given), the inhibition was 35.7%.

With `Cc1cc(=O)n2nc(N3CCCC(C(=O)NCc4ccc(Cl)cc4)C3)sc2n1` (stereo not given), the inhibition is 27.6%. Consider `Cn1ccnc1SCC(=O)Nc1ccc2c(c1)OCCO2`, for which the inhibition was 19.8%. The same measure for `CCc1ccc(NC(=O)CCNS(=O)(=O)c2cccs2)cc1`: 35.1%; for `CCOC(=O)c1c(C)n(C)c2ccc(OC)c(NS(=O)(=O)CC)c12`: -2.4%; for `Cc1ccc(C(=O)c2c(NC(=O)c3ccncc3)sc3c2CCCC3)cc1`: 9.7%. For `CC(C)C[C@@H](N)c1nnc(SCC(=O)c2ccc(Cl)cc2)o1` the value was 81.6% (active); for `Nc1ccc(C(=O)Nc2ccccc2N)cc1`, 8.3%; for `CCOc1ccc(S(=O)(=O)Nc2ccc(S(=O)(=O)Nc3cc(OC)ccc3OC)cc2)cc1`, -2.6%. As for `Cc1cccnc1NC(=O)c1cccc(S(=O)(=O)N2CCN(c3ccc(F)cc3)CC2)c1`, the inhibition was 27%. The same measure for `Cc1ccc(C(=O)Nc2nnc(C3=COCCO3)o2)cc1C`: -32.7%; for `S=c1[nH]nc(-c2cccs2)n1/N=C/c1cn(-c2ccccc2)nc1-c1ccc(Cl)cc1`: -132%; for `CC1CCN(C(=O)Cn2nnnc2CN2CCOCC2)CC1`: 47.5%. For `Oc1c(C(c2cccs2)N2CCN(c3ccc(F)cc3)CC2)sc2ncnn12` (stereo not given) the value was 19.3%; for `COc1ccccc1N1CC(C(=O)Nc2nnc(SCC(=O)NC(C)C)s2)CC1=O` (stereo not given), -84.3%; for `COc1cc(/C=N/O)ccc1OCc1ccc([N+](=O)[O-])cc1`, 5.6%. For `COc1ccc(OC)c(C(C)NC(=S)Nc2ccc(S(=O)(=O)Nc3ncccn3)cc2)c1` (stereo not given) the value was 62.4% (active); for `Cc1ccc(-n2nc3c(=O)n(C(C)C(=O)NCc4ccc5c(c4)OCO5)nc(C)c3c2C)cc1` (stereo not given), 18.3%. Take `CN(c1ccccc1)S(=O)(=O)c1ccc2[nH]c(=O)[nH]c2c1`: the inhibition was 2.8%. The same measure for `Cc1ccc(N2CCN(c3ccc([N+](=O)[O-])cn3)CC2)c(C)c1`: 19.7%.

Take `Cc1occc1C(=O)N/N=C/c1ccc(-c2cccc([N+](=O)[O-])c2)o1`: the inhibition is 40.3%. `C/C(=N\Nc1nc(Nc2ccccc2)nc(N2CCOCC2)n1)c1cccs1`: the inhibition is 24.8%. For `CCCNC(=O)CCn1nc(-c2ccccc2)c2ccccc2c1=O` the value was 19.9%; for `O=C(COC(=O)c1ccc(F)cc1)NCCCc1ccccc1`, 24.1%. `Cn1cc(CN2CCC(C(O)CCc3ccccc3)CC2)c(-c2ccccc2F)n1` (stereo not given): the inhibition was 28.2%. With `Fc1ccc(OCc2nn3c(Cn4nnc5ccccc54)nnc3s2)cc1`, the inhibition is 82.3% (active). In the case of `CC(=O)N[C@@H](C)C(=O)N1CCC(n2nccc2NC(=O)CCCc2ccccc2)CC1`, the inhibition was 61.6% (active). For `Cc1nnc(SCC(N)=O)n1CC1CCCO1` (stereo not given) the value was 14.5%; for `COc1ccccc1CCCNC(=O)C1CCC(=O)N(CCN2CCOCC2)C1` (stereo not given), 4.2%. As for `CCCNC(=O)NC(=O)COC(=O)CC(NC(N)=O)c1ccc(Cl)cc1` (stereo not given), the inhibition was -17.2%. On to `N#CC(C#N)=CN=c1ccn(Cc2ccc(Cl)cc2Cl)cc1`, for which the inhibition was 34%. Take `O=C(CSc1nnc(-c2cccs2)n1Cc1ccco1)c1ccc2c(c1)OCO2`: the inhibition was -69.6%. Turning to `COc1ccc(N(CC(=O)N2CCOCC2)S(=O)(=O)c2ccccc2)cc1Cl`, the inhibition was 12.6%. As for `C=CCn1c(SCc2c(C(=O)OC)sc(N)c2C(=O)OC)nnc1-c1ccc(Cl)cc1`, the inhibition is 60.1% (active).

In the case of `Cc1cc(-c2n[nH]c(=S)n2/N=C/c2ccco2)n[nH]1`, the inhibition is -60%. For `CC1CCCC(NC(=O)CSc2nccn2C)C1C` (stereo not given) the value was 92.3% (active); for `CCCn1c(SCC(=O)N2CCc3ccccc32)nnc1-c1ccncc1`, 1.6%. For `CCOC(=O)N1CCN(C(c2cccnc2)c2ccc3cccnc3c2O)CC1` (stereo not given) the value was 96.9% (active); for `Cc1ccc(NC(=O)C2CCN(S(=O)(=O)c3ccc4c(c3)NC(=O)CO4)CC2)cc1C`, 26.1%. The same measure for `O=C(CSc1nnc(Cc2ccccc2)n1-c1ccccc1)N1CCOCC1`: -9.6%; for `CC1(C)NC(=O)N(CC(=O)Nc2cc(C(F)(F)F)cc(C(F)(F)F)c2)C1=O`: 24%. As for `O=C(NCc1ccc(Cl)cc1)NCc1ccc(Cl)cc1`, the inhibition was 42.1%. Take `COc1ccc(C2/C(=C(/O)c3ccccc3)C(=O)C(=O)N2C)c(OC)c1` (stereo not given): the inhibition was -2.4%. For `Cc1ccc(C(=O)Oc2coc(CSc3nnc(NC(=O)c4cccs4)s3)cc2=O)cc1C` the value was -10.5%; for `C/C(=N/NC(=O)c1ccc(NC(=O)c2ccc(F)cc2)cc1)c1ccccc1`, -99%. For the compound `COc1ccc(CCNC(=O)C2CCCN2C(=O)Nc2ccccc2)cc1OC` (stereo not given), the inhibition is 23.5%.

For the compound `COc1ccc(-n2c(-c3ccc(OC)c(OC)c3)n[nH]c2=S)cc1`, the inhibition was -135%.

`O=C(O)CSCC(=O)Nc1ccc(C(F)(F)F)cc1`: the inhibition is 46.4%. For `CC1(C)Oc2ccc3ccc(=O)oc3c2/C(=C/NCCO)C1=O` the value was 87% (active); for `Cc1cc(C)n2nc(CNS(=O)(=O)c3c(F)c(F)c(F)c(F)c3F)nc2n1`, 64.9% (active). Consider `Cc1ccc(OCc2cc(C(=O)N(C)CCn3ccnc3C)no2)cc1C`, for which the inhibition was 25%.

With `CCCn1c(=O)c(C(=O)Nc2cc(C)ccn2)c(O)c2ccccc21`, the inhibition was -7.8%. As for `O=C(CSc1nnc(-c2cccnc2)n1Cc1ccco1)c1ccc(Cl)c(Cl)c1`, the inhibition was 71.1% (active).

Take `Cc1nn(C(C)C(=O)NCCC2=CCCCC2)c(=O)c2nn(-c3ccccc3)c(C)c12` (stereo not given): the inhibition was 54.1%. Regarding `O=C(NNS(=O)(=O)c1ccc([N+](=O)[O-])cc1)C1CCCCC1`, the inhibition was 61% (active). For `COc1ccc2c(c1)C(NS(=O)(=O)OCC(Cl)(Cl)Cl)CCC2` (stereo not given) the value was -7.3%. `Cc1c(Cc2ccccc2)c(=O)oc2cc(OCC(N)=O)ccc12`: the inhibition is 61.5% (active).

For `CCCCNC(=O)CSc1nc2ccc(NC(=O)CSc3nnc(N)s3)cc2s1`, the inhibition was -25.6%. The same measure for `CCCn1c(C2CCCN2c2nc(-c3ccc(OC)cc3)cs2)nc2ccccc21` (stereo not given): -1.7%. For `Cc1ccc(S(=O)(=O)c2nnn3c2nc(N2CCN(c4ccccn4)CC2)c2ccccc23)cc1` the value was 14.6%; for `COc1cccc(NC(C)=[N+](C)CCNS(=O)(=O)c2ccc(Cl)cc2)c1`, -9%; for `O=C(CSc1nnc(-c2cnccn2)n1Cc1ccco1)c1ccc(Cl)c(Cl)c1`, 85.4% (active). For the compound `COc1cc2[nH]c(=S)n(CCN3CCCCC3C)c(=O)c2cc1OC` (stereo not given), the inhibition was 24.2%.

Consider `COCc1ccc(CN2CCC(Oc3ccc(C(=O)NCc4ccccn4)cc3)CC2)o1`, for which the inhibition was 61% (active).
